# “And” between values parts separate entries of the source, which are not always exact repeats. Equal entries are not always repeated. The panel holds about 83,000 compounds, 20% with a hit somewhere; the sample as a whole holds those more often.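 Plates (96-well) were seeded with cells, treated with compound at one concentration, and incubated for 48 hours before percent growth was determined.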 Values without a mark were called inactive. The source made the active and inactive calls. Rule for the calls: active = growth percent below 10; inactive = the rest.
# Assays:
# Test in all cases: NCI-60 one-dose screen, 48 h (100 = growth as untreated, 0 = no growth, -100 = all killed)
# NCI-H23 lung = tested on: NCI-H23 lung
# NCI-H226 lung = tested on: NCI-H226 lung
# NCI-H322M lung = tested on: NCI-H322M lung
# HOP-62 NSCLC = tested on: HOP-62 NSCLC
# NCI-H460 lung = tested on: NCI-H460 lung
# HOP-92 NSCLC = tested on: HOP-92 NSCLC
# NCI-H522 lung = details: 10 µM unless noted
# A549/ATCC NSCLC = tested on: A549/ATCC NSCLC
# 786-0 renal = tested on: 786-0 renal
# COLO 205 colon = details: 10 µM unless noted
# DU-145 prostate = tested on: DU-145 prostate
# K-562 leukemia = tested on: K-562 leukemia
# MALME-3M melanoma = tested on: MALME-3M melanoma
# MDA-MB-231 breast = tested on: MDA-MB-231 breast
# RXF 393 renal = tested on: RXF 393 renal
# SF-268 CNS = tested on: SF-268 CNS
# SF-295 CNS = tested on: SF-295 CNS
# SF-539 CNS = tested on: SF-539 CNS
# UACC-257 melanoma = details: 10 µM unless noted
# M14 melanoma = tested on: M14 melanoma
smiles,measurement,setting,value
O=C(/C=C/C=C/c1ccc2c(c1)OCO2)N1CCCCC1,growth,NCI-H23 lung; 10 µM unless noted,95.6% and 102%
same,growth,NCI-H226 lung; 10 µM unless noted,104% and 95%
same,growth,NCI-H322M lung; 10 µM unless noted,101% and 113%
same,growth,HOP-62 NSCLC; 10 µM unless noted,100%
same,growth,NCI-H460 lung; 10 µM unless noted,109% and 113%
same,growth,HOP-92 NSCLC; 10 µM unless noted,97.3% and 89.6%
same,growth,NCI-H522 lung,115% and 81.1%
same,growth,A549/ATCC NSCLC; 10 µM unless noted,104% and 98.5%
same,growth,786-0 renal; 10 µM unless noted,103% and 57.4%
same,growth,COLO 205 colon,114% and 106%
same,growth,DU-145 prostate; 10 µM unless noted,119% and 110%
same,growth,K-562 leukemia; 10 µM unless noted,90.5% and 70.7%
same,growth,MALME-3M melanoma; 10 µM unless noted,108% and 214%
same,growth,MDA-MB-231 breast; 10 µM unless noted,98.6% and 98%
same,growth,RXF 393 renal; 10 µM unless noted,105% and 110%
same,growth,SF-268 CNS; 10 µM unless noted,114% and 99.2%
same,growth,SF-295 CNS; 10 µM unless noted,85.4% and 107%
same,growth,SF-539 CNS; 10 µM unless noted,109% and 101%
same,growth,UACC-257 melanoma,114% and 106%
O=[N+]([O-])c1cccc2ccc(N/N=C/c3ccccc3O)nc12,growth,NCI-H23 lung; 10 µM unless noted,72.4% and 98.3%
same,growth,NCI-H226 lung; 10 µM unless noted,83.4% and 99.5%
same,growth,NCI-H322M lung; 10 µM unless noted,88.2% and 94.8%
same,growth,HOP-62 NSCLC; 10 µM unless noted,85% and 97.9%
same,growth,NCI-H460 lung; 10 µM unless noted,91.9% and 98.4%
same,growth,HOP-92 NSCLC; 10 µM unless noted,67.7% and 77.7%
same,growth,NCI-H522 lung,78.6% and 89.2%
same,growth,A549/ATCC NSCLC; 10 µM unless noted,97.3% and 90.9%
same,growth,786-0 renal; 10 µM unless noted,102% and 85.9%
same,growth,COLO 205 colon,68.1% and 111%
same,growth,DU-145 prostate; 10 µM unless noted,88.7% and 107%
same,growth,K-562 leukemia; 10 µM unless noted,19.9% and 49.1%
same,growth,MALME-3M melanoma; 10 µM unless noted,96.2% and 100%
same,growth,MDA-MB-231 breast; 10 µM unless noted,72.6% and 84.5%
same,growth,RXF 393 renal; 10 µM unless noted,84.6%
same,growth,SF-268 CNS; 10 µM unless noted,106% and 99.2%
same,growth,SF-295 CNS; 10 µM unless noted,104% and 102%
same,growth,SF-539 CNS; 10 µM unless noted,90.9% and 101%
same,growth,UACC-257 melanoma,92.1% and 85.4%
same,growth,M14 melanoma; 10 µM unless noted,88.9% and 107%
Cc1ccc2cccc([N+](=O)[O-])c2n1,growth,NCI-H23 lung; 10 µM unless noted,108% and 95%
same,growth,NCI-H226 lung; 10 µM unless noted,101%
same,growth,NCI-H322M lung; 10 µM unless noted,110% and 90.5%
same,growth,HOP-62 NSCLC; 10 µM unless noted,103% and 95.1%
same,growth,NCI-H460 lung; 10 µM unless noted,117% and 107%
same,growth,HOP-92 NSCLC; 10 µM unless noted,123% and 96.2%
same,growth,NCI-H522 lung,90.2% and 93.8%
same,growth,A549/ATCC NSCLC; 10 µM unless noted,103% and 104%
same,growth,786-0 renal; 10 µM unless noted,118% and 98.3%
same,growth,COLO 205 colon,104% and 106%
same,growth,DU-145 prostate; 10 µM unless noted,116% and 109%
same,growth,K-562 leukemia; 10 µM unless noted,91% and 88.7%
same,growth,MALME-3M melanoma; 10 µM unless noted,99.1% and 108%
same,growth,MDA-MB-231 breast; 10 µM unless noted,107% and 104%
same,growth,RXF 393 renal; 10 µM unless noted,119% and 110%
same,growth,SF-268 CNS; 10 µM unless noted,103%
same,growth,SF-295 CNS; 10 µM unless noted,108% and 110%
same,growth,SF-539 CNS; 10 µM unless noted,105% and 103%
same,growth,UACC-257 melanoma,102% and 107%
same,growth,M14 melanoma; 10 µM unless noted,121% and 97.9%
CS/C(=C\c1ccc(C(=O)c2ccc(C)cc2)n1C)S(C)=O (stereo not drawn),growth,NCI-H23 lung; 10 µM,109%
same,growth,NCI-H23 lung; 100 µM,66.2%
same,growth,NCI-H226 lung; 10 µM,81.3%
same,growth,NCI-H226 lung; 100 µM,72.3%
same,growth,NCI-H322M lung; 10 µM,98%
same,growth,NCI-H322M lung; 100 µM,103%
same,growth,HOP-62 NSCLC; 10 µM,96.8%
same,growth,HOP-62 NSCLC; 100 µM,76.9%
same,growth,NCI-H460 lung; 10 µM,96.8%
same,growth,NCI-H460 lung; 100 µM,91.4%
same,growth,HOP-92 NSCLC; 10 µM,71.7%
same,growth,HOP-92 NSCLC; 100 µM,64.6%
same,growth,NCI-H522 lung,6.15% [100 µM] (active)
same,growth,A549/ATCC NSCLC; 10 µM,85.1%
same,growth,A549/ATCC NSCLC; 100 µM,65.7%
same,growth,786-0 renal; 10 µM,99.4%
same,growth,786-0 renal; 100 µM,74.1%
same,growth,DU-145 prostate; 10 µM,110%
same,growth,DU-145 prostate; 100 µM,88.1%
same,growth,K-562 leukemia; 10 µM,44.4%
same,growth,K-562 leukemia; 100 µM,26.3%
same,growth,MALME-3M melanoma; 10 µM,95%
same,growth,MALME-3M melanoma; 100 µM,69.3%
same,growth,MDA-MB-231 breast; 10 µM,89.6%
same,growth,MDA-MB-231 breast; 100 µM,85.6%
same,growth,RXF 393 renal; 10 µM,101%
same,growth,RXF 393 renal; 100 µM,73.2%
same,growth,SF-268 CNS; 10 µM,112%
same,growth,SF-268 CNS; 100 µM,93.2%
same,growth,SF-295 CNS; 10 µM,60.7%
same,growth,SF-295 CNS; 100 µM,62.2%
same,growth,SF-539 CNS; 10 µM,91.3%
same,growth,SF-539 CNS; 100 µM,80.4%
same,growth,UACC-257 melanoma,64.6% [100 µM]
same,growth,M14 melanoma; 10 µM,103%
same,growth,M14 melanoma; 100 µM,69%
N=c1sc2ccccc2n1CC(=O)O,growth,NCI-H23 lung; 10 µM unless noted,108%
same,growth,NCI-H226 lung; 10 µM unless noted,98.1%
same,growth,NCI-H322M lung; 10 µM unless noted,103%
same,growth,HOP-62 NSCLC; 10 µM unless noted,88.8%
same,growth,NCI-H460 lung; 10 µM unless noted,109%
same,growth,HOP-92 NSCLC; 10 µM unless noted,82.1%
same,growth,NCI-H522 lung,87.1%
same,growth,A549/ATCC NSCLC; 10 µM unless noted,83.7%
same,growth,786-0 renal; 10 µM unless noted,101%
same,growth,COLO 205 colon,106%
same,growth,DU-145 prostate; 10 µM unless noted,110%
same,growth,K-562 leukemia; 10 µM unless noted,108%
same,growth,MALME-3M melanoma; 10 µM unless noted,110%
same,growth,MDA-MB-231 breast; 10 µM unless noted,102%
same,growth,RXF 393 renal; 10 µM unless noted,113%
same,growth,SF-268 CNS; 10 µM unless noted,98.7%
same,growth,SF-295 CNS; 10 µM unless noted,98%
same,growth,SF-539 CNS; 10 µM unless noted,101%
same,growth,UACC-257 melanoma,89.7%
O=C(c1ccncc1)c1c(Cc2ccccc2)ccc2ccccc12,growth,NCI-H23 lung; 10 µM unless noted,55.2%
same,growth,NCI-H226 lung; 10 µM unless noted,82.5%
same,growth,NCI-H322M lung; 10 µM unless noted,74.2%
same,growth,HOP-62 NSCLC; 10 µM unless noted,95.1%
same,growth,NCI-H460 lung; 10 µM unless noted,89.8%
same,growth,HOP-92 NSCLC; 10 µM unless noted,82%
same,growth,NCI-H522 lung,27.8%
same,growth,A549/ATCC NSCLC; 10 µM unless noted,72.2%
same,growth,786-0 renal; 10 µM unless noted,104%
same,growth,COLO 205 colon,87%
same,growth,DU-145 prostate; 10 µM unless noted,99.2%
same,growth,K-562 leukemia; 10 µM unless noted,101%
same,growth,MALME-3M melanoma; 10 µM unless noted,32.3%
same,growth,MDA-MB-231 breast; 10 µM unless noted,70.2%
same,growth,RXF 393 renal; 10 µM unless noted,84%
same,growth,SF-268 CNS; 10 µM unless noted,117%
same,growth,SF-295 CNS; 10 µM unless noted,83.6%
same,growth,SF-539 CNS; 10 µM unless noted,95.3%
same,growth,UACC-257 melanoma,-14.4% (active)
